Hits are enriched below; roughly 2.2% of the tested compounds scored in any of these assays.
aSyn yeast inh – alpha-synuclein toxicity inhibition in yeast | Potency, µM (top dose mostly 46.1 µM), hits mostly activators | Yeast expressing alpha-synuclein, growth rescue, BacTiter-Glo, 24 h | actives 0.14% (n = 370,000); note: nearly all actives have a fitted effect of over 65% in size
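Galactose-induced alpha-syn yeast (OD600=0.02, raffinose-pregrown) + pinned cpd, 24 hr, 30 deg C; growth by BacTiter-Glo luminescence. Growth restoration scores as activation.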
FUS yeast rescue – FUS proteinopathy suppression in yeast; Potency, µM (highest dose often 76.6 µM), hits mostly activators; S. cerevisiae FUS-expressing, growth rescue, OD600, 24 h; actives 0.24% (n = 390,000); note: nearly all actives have a fitted effect of over 55% in size
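Yeast FUS proteinopathy model; galactose-induced FUS (2%), starting OD 0.005. Cpds in dilution series, 24hr, 30C, 99% humidity. Abs 600 nm growth. Pos ctrl CP55940 (top 92uM final); neg ctrl DMSO.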
ERG Ets-DNA blk – blocks human ERG Ets domain binding to DNA; actives 0.028% (n = 370,000); Potency, µM (top dose mostly 76.9 µM), most hits filed as inhibitors; fluorescence polarization, His-ERG Ets domain / labelled DNA; active = well fitted inhibition curve with a large enough effect in the polarisation, with a control signal flat; inconclusive = small, poorly fitted or top-dose-only effect, or effect the other way, or a change in a side signal; inactive = no such curve, though single readings can be large or run the other way; the % refers to the polarisation;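 note: polarization taken with two DNA probes labelled with fluorescein and Texas red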
Target sequence (P11308 whole entry, looked up, the tested form may be a part): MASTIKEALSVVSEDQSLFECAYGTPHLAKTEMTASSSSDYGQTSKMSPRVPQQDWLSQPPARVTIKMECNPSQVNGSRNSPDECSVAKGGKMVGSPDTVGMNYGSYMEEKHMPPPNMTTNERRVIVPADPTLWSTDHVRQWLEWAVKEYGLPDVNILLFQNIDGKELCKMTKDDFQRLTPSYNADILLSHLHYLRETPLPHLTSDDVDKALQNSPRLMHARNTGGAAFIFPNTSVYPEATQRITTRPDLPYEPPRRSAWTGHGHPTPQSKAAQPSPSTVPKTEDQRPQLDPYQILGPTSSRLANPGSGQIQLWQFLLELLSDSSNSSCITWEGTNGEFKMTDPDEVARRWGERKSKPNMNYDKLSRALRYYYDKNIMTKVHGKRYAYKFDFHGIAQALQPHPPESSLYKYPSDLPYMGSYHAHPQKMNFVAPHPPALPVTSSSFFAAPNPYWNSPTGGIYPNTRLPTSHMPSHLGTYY
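His-tagged ERG Ets domain (1 uM in the protein solution; 300mM KCl, 50mM Tris-HCl, 1mM EDTA, 1mM DTT, pH 7.5) received compound, then a probe mix of 5 nM fluorescein-DNA and 100nM Texas-615-DNA. Fluorescence polarization was read for both dyes.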
TDP43 rescue – TDP-43 toxicity inhibition in yeast; TDP-43 expressing yeast growth rescue, BacTiter-Glo, 24 h; Potency, µM (doses to about 46.1 µM), usual class: activators; actives 1.8% (n = 410,000); AID 652104; note: nearly all actives have a fitted effect of over 50% in size
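Galactose-induced TDP-43 yeast, OD600=0.02, compound pinned; 24 hr, 30 deg C; BacTiter-Glo luminescence for growth. Inhibitors of TDP-43 toxicity read as activators.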
Mito fusion act – mitochondrial division inhibition or fusion activation | S. cerevisiae fusion-defective mutant growth rescue, CellTiterGlo 48 h | Potency, µM (titrated, usually from 46.1 µM), usual class: activators | actives 0.23% (n = 320,000) | AID 485298; note: nearly all actives have a fitted effect of over 45% in size
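S. cerevisiae fusion-defective temperature-sensitive mutants (e.g. fzo1-1, mgm1-5) grown 48 h at 37C in YPEG (ethanol/glycerol non-fermentable) medium with 23 nl compound per well; growth rescue read as CellTiterGlo luminescence.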
Abeta rescue – A-beta toxicity reversal in yeast | yeast expressing A-beta42, growth rescue, OD600, 48 h; response scale: 0% DMSO, 100% iron-clioquinol control | Potency, µM (highest dose often 46.1 µM), most hits filed as activators | actives 0.063% (n = 410,000); note: nearly all actives have a fitted effect of over 55% in size
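Yeast A-beta toxicity model in growth medium with pinned compounds, 48 h at 30 C; growth read as absorbance at 600 nm. Normalized to FeCl3/clioquinol equimolar mix (positive) and DMSO (negative).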
Hits are given with their value; - = inactive; ? = inconclusive; . = no result given; ! = not confirmed by another sample. Unless noted, calls come from the whole dose curve; as a rule, active = well fitted curve in the direction sought with a large enough effect; inconclusive = small, poorly fitted or top-dose-only effect, or another doubt; inactive = no such curve, though single readings can be large; an effect the other way counts as inactive or inconclusive.

SMILES | aSyn yeast inh | FUS yeast rescue | ERG Ets-DNA blk | TDP43 rescue | Mito fusion act | Abeta rescue
Cc1ccccc1CS(=O)(=O)c1ncc(Cl)c(C(=O)Nc2nnc(C(C)C)s2)n1 | . | - | - | 11µM | . | -
COc1ccccc1Cc1c(-c2ccc(Cl)cc2)nc2c(C)cc(Br)cn12 | - | ? | . | 25.1µM | . | -
CCc1nnc2c3ccccc3nc(Nc3cc(C)cc(C)c3)n12 | . | - | - | - | . | -
COC(=O)C1=NN(c2ccc(OC)cc2)C2C(=O)N(c3ccccc3OC)C(=O)C12 (configuration not stated) | - | - | - | - | - | -
Cc1cc(C(=O)N2CCc3c([nH]c4ccccc34)C2c2cccc(Cl)c2)nn1C (configuration not stated) | - | - | - | - | 5.01µM | -
CCn1c(-c2csc3ccccc23)n[nH]c1=S | - | . | - | 22µM | - | -
O=C(c1cc(=O)c2cc(Cl)ccc2o1)N(Cc1ccccc1)C1CCS(=O)(=O)C1 (configuration not stated) | . | - | - | - | . | -
CC(C)(C)OC(=O)N1CCC(c2nnc(SCc3ccccc3)o2)CC1 | - | - | - | - | . | -
COc1cccc(C(NC(C)=O)c2nc(-c3cccc(C(F)(F)F)c3)cs2)c1 (configuration not stated) | - | - | . | ? | . | -
CC(=O)N1N=C(c2cccs2)CC1c1cccs1 (configuration not stated) | - | - | - | - | - | -
COc1ccc(NC(=O)Cn2c(=O)n(Cc3ccco3)c(=O)c3sc4ccccc4c32)cc1Cl | . | - | - | - | . | -
FC(F)(F)c1ccc(-c2nnc(-c3cccnc3)o2)cc1 | - | - | - | 12.6µM | - | -
Cc1ccccc1CNCc1c(C(=O)O)c(C)n(Cc2ccc(F)cc2Cl)c1C | . | - | - | - | . | -
CCC(=O)Nc1ccccc1C(=O)OCc1cc(=O)n2cc(C)sc2n1 | . | - | - | - | . | -
COc1cc(Nc2nc(SCc3ccccc3F)nc3ccccc23)cc(OC)c1 | . | - | - | ? | . | -
O=C(c1ccc(Nc2nc3ccccc3n3nnnc23)cc1)N1CCN(c2ccc(F)cc2)CC1 | . | - | - | 10µM | . | ?
CC(C)=CCC[C@](C)(O[C@@H]1O[C@H](CO[C@@H]2OC[C@@H](O)[C@H](O)[C@H]2O)[C@@H](O)[C@H](O)[C@H]1O)C1CC[C@]2(C)C1[C@H](O)CC1[C@@]3(C)CC[C@H](O[C@@H]4O[C@H](CO)[C@@H](O)[C@H](O)[C@H]4O)C(C)(C)C3CC[C@]12C (some centres not stated) | - | 15.8µM | - | - | . | -
COc1cccc(-c2cnc3c(NC(C)=O)cc(-c4ccccc4OC)cn23)c1 | - | - | . | 20µM | . | -
CN(C(=O)c1cccc(NC(=O)Cc2ccc(NC(=O)C3CCCN(S(=O)(=O)c4cccc([N+](=O)[O-])c4)C3)cc2)c1)C1CCCC1 (configuration not stated) | - | - | - | - | . | -
CN1C2=N[C@H](c3ccccc3Br)CC(=O)N2/C(=C\c2ccccc2)[C@@H]1c1ccccc1 | . | - | . | . | . | .
COc1ccc(OCC(=O)Nc2cccc3cccnc23)cc1 | . | - | - | 13µM | - | -
O=C1N(Cc2ccccc2)c2ccccc2C1(O)c1c[nH]c2ccccc12 (configuration not stated) | . | - | - | - | . | -
CC(C)(C)[C@@H]1/C(=C/C2CC2)N2C(=O)C[C@@H](c3ccccc3)N=C2N1Cc1ccc2c(c1)OCO2 | . | - | . | . | . | .
O=C(COc1ccc(F)cc1)Nc1ccc(Cl)c(-c2nc3ccccc3[nH]2)c1 | . | - | - | - | . | -
CC(=O)N/C(=C/c1ccccc1)c1ccncc1 | - | . | . | . | . | .
SMILES | aSyn yeast inh | FUS yeast rescue | ERG Ets-DNA blk | TDP43 rescue | Mito fusion act | Abeta rescue
O=C(Nc1ccc([N+](=O)[O-])cc1)OC1CCS(=O)(=O)C1 (configuration not stated) | - | - | . | - | . | -
CC(C)Cc1ccc(-c2cc(=O)[nH][nH]2)cc1 | - | - | - | 20µM | - | -
COc1ccc(-c2nc3ccc(C)cn3c2Cc2cccc(F)c2)cc1OC | - | - | . | - | . | -
COCc1cccc(-c2csc(C(O)c3ccc(F)c(F)c3)n2)c1 (configuration not stated) | ? | - | . | 20µM | . | -
O=C(/C=C\c1ccccc1)Nc1ccc(NC(=O)c2ccco2)cc1 | - | - | - | 35.5µM | - | -
Clc1nc(Cl)nc(NCCC2=CCCCC2)n1 | - | - | - | 10µM | - | -
Cc1ccc(OCc2cc(C(=O)N3CCC(C(O)C(C)C)CC3)no2)cc1C (configuration not stated) | - | ? | - | 16µM | - | -
CCCC1CCC2(CC1)CCC2OC(=S)NCCc1ccc(Cl)cc1 (configuration not stated) | . | - | . | . | . | .
COCCNC(=O)c1cnn2c(C(F)F)cc(-c3ccc(C)cc3)nc12 | - | - | - | - | - | -
CCn1nc(NS(=O)(=O)c2cccc3nonc23)c2cc3ccc(C)cc3nc21 | - | - | - | - | - | -
Nc1nc2ccc(OC(F)(F)F)cc2s1 | . | - | - | 12.6µM | 3.26µM! | -
Cc1ccc2c(c1)c1c(n2CC(O)Cn2c(C)nc3ccccc32)C(=O)CCC1 (configuration not stated) | - | - | - | - | - | -
CCOC(=O)c1ccc(-n2c(CCC(=O)O)ccc2-c2ccc(F)cc2)cc1 | - | - | - | 13µM | - | -
COc1ccc(C=C(C(C)=O)C(=O)c2ccccc2)cc1 | ? | - | . | 20µM | . | -
COc1ccc(-c2ccc(C(=O)Nc3ccc(OC)nc3)c3occc23)c(C)c1 | - | ? | . | 35.5µM | . | -
Cc1cccc(C(=O)N2CCN(c3ncnc4c3cnn4-c3ccccc3)CC2)c1 | - | . | - | - | - | -
Nc1cc2c(cc1C(=O)c1ccccc1F)OCCO2 | - | - | - | 18µM | - | -
C/C(=N\Nc1ccc(F)cc1F)c1ccc(N2CCOCC2)cc1 | - | - | - | - | - | -
O=C(CSc1ccc(Cl)cc1)N1CCC(c2nc3ccccc3s2)CC1 | ? | - | - | 25µM | - | -
CCOc1ccc(CCNC(=O)C2Cc3ccccc3N2C(=O)CC)cc1OCC (configuration not stated) | . | - | - | - | . | -
O=c1cc(N2CCN(c3ccc(F)cc3)CC2)[nH]c(=O)n1-c1cccc(Br)c1 | . | - | - | - | . | -
COc1ccccc1CNC(=O)CC(c1ccc(C)cc1)N1Cc2ccccc2C1=O (configuration not stated) | ? | - | - | - | . | -
COc1ccc(-c2cc(C(F)(F)F)nc(S(C)(=O)=O)n2)cc1 | - | - | - | 12.6µM | - | -
CCOc1ccccc1NS(=O)(=O)c1ccc(Br)s1 | 14.1µM | - | - | - | - | -
Cc1cccc(C)c1NC(=O)C1C(c2ccc3c(c2)OCO3)=Nc2ccccc2N1C(=O)c1cccc2ccccc12 (configuration not stated) | - | - | . | - | . | -
SMILES | aSyn yeast inh | FUS yeast rescue | ERG Ets-DNA blk | TDP43 rescue | Mito fusion act | Abeta rescue
Cc1ccc(NC(=O)Cn2c(=O)n(CCc3ccccc3)c(=O)c3sc4ccccc4c32)cc1C | . | - | - | - | . | -
CCSc1ncc(Cl)c(C(=O)N2CCN(c3ccccc3OC)CC2)n1 | . | - | - | 35µM | . | -
COc1ccccc1N1CCN(C(=O)COc2ccc(C)cc2Br)CC1 | - | - | - | ? | - | -
CCOC(=O)c1oc2ccc(S(=O)(=O)n3nc(-c4ccc(OC)cc4)cc3N)cc2c1C | - | - | ? | - | 12.6µM | -
CCn1c2ccccc2c2cc(/C=N/n3cn[nH]c3=S)ccc21 | - | - | - | 16µM | - | -
CCOC(=O)C1CCCN(C(=O)c2sc(-c3ccccc3)nc2C)CC1 (configuration not stated) | - | - | . | - | . | -
Cc1c(NC(=O)/C(C#N)=C/c2ccc(-c3cc(Cl)ccc3Cl)o2)c(=O)n(-c2ccccc2)n1C | - | . | . | - | - | -

Assay outcomes from PubChem.
